# Measurements published in article PMC5540273 (PLoS ONE, 2017).
# Values joined by “and” are separate entries in the source; they are usually repeats but may differ in a detail not shown here. Identical values can stand only once. Like-named read-outs stand apart in the source and are kept apart here.
# What was measured:
# RIPK5 = details: concentration: 1 μM, replicates: in singlicate; n = 1
# ROCK1 = details: concentration: 1 μM, replicates: in singlicate, n = 1
# ROCK2 = details: concentration: 1 μM, replicates: in singlicate, n = 1
# ROS1 = details: concentration: 1 μM, replicates: in singlicate, n = 1
# [1] = system: RPS6KA4(Kin.Dom.1-N-terminal); details: concentration: 1 μM, replicates: in singlicate, n = 1
# [2] = system: RPS6KA4(Kin.Dom.2-C-terminal); details: concentration: 1 μM, replicates: in singlicate; n = 1
# [3] = system: RPS6KA5(Kin.Dom.1-N-terminal); details: concentration: 1 μM, replicates: in singlicate, n = 1
# [4] = system: RPS6KA5(Kin.Dom.2-C-terminal); details: concentration: 1 μM, replicates: in singlicate, n = 1
# [5] = system: T1, RSK1(Kin.Dom.1-N-terminal); details: concentration: 1 μM, replicates: in singlicate, n = 1
# T1 construct: gene RPS6KA1
# [6] = system: T2, RSK1(Kin.Dom.2-C-terminal); details: concentration: 1 μM, replicates: in singlicate; n = 1
# T2 construct: gene RPS6KA1
# 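Note: KINOMEscan kinase panel screen.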
SMILES,%Inh (RIPK5),%Inh (ROCK1; 1 µM),%Inh (ROCK2; 1 µM),%Inh (ROS1; 1 µM),%Inh ([1]; 1 µM),%Inh [2],%Inh ([3]; 1 µM),%Inh ([4]; 1 µM),%Inh ([5]; 1 µM),%Inh [6],%Inh (ROCK1),%Inh (ROCK2),%Inh (ROS1),%Inh [1],%Inh [3],%Inh [4],%Inh [5]
CC(C)(CN)c1nc(-c2ccc(Cl)c(O)c2)c(-c2ccncc2)[nH]1.O=C(O)C(F)(F)F [SB-477794],0%,28% and 43%,49% and 40%,15% and 53%,0% and 23%,0%,5% and 0%,7% and 36%,16% and 15%,35%,,,,,,,
C[C@@H](Oc1cc(-n2cnc3ccc(NC(=O)NC(C)(C)C)cc32)sc1C(N)=O)c1ccccc1Cl [GSK346294],10%,,,,,0%,,,,15%,4%,17%,33%,11%,13%,14%,0%
NS(=O)(=O)c1cccc(-c2ccc3ncc(N4CCOCC4)nc3c2)c1 [GSK1535721],8%,,,,,0%,,,,6%,0%,0%,2%,4%,8%,13%,0%
Cl.Nc1ncnc2occ(-c3ccc(NC(=O)Nc4cc(C(F)(F)F)ccc4F)cc3)c12 [SB-707548],28%,,,,,0%,,,,30%,38%,74%,50%,48%,63%,16%,18%
O=c1cc(N2CCOCC2)nc2n(Cc3cccc4ccccc34)ccn12 [GSK2333389],0%,,,,,0%,,,,0%,0%,19%,0%,12%,0%,0%,0%
COC(=O)Nc1nc2cc(Oc3ccc(NC(=O)Nc4cc(F)ccc4F)cc3)ccc2[nH]1.Cl [GW701424],0%,,,,,0%,,,,0%,52%,67%,0%,0%,24%,43%,0%
c1ccc(-c2n[nH]cc2-c2ccnc3ccccc23)nc1 [GW271431],0%,,,,,0%,,,,12%,0%,0%,28%,11%,9%,4%,21%
O=C(NCCCN1CCOCC1)c1cccc(Nc2nccc(Nc3ccc(Oc4ccccc4)cc3)n2)c1 [GW663929],7%,,,,,0%,,,,20%,0%,27%,25%,0%,0%,32%,18%
[2H]C([2H])(c1cccc(C(F)(F)F)c1C)n1ccn2c(=O)nc(N3CCOCC3)cc12 [GSK2336394],0%,,,,,0%,,,,0%,8%,0%,22%,17%,2%,0%,5%
Nc1nc(-c2ccc3c(N)n[nH]c3c2)cc(N2CCCC2)n1 [GSK2227430],0%,,,,,0%,,,,0%,2%,0%,0%,0%,10%,0%,9%
COc1ccc(COc2cc(-n3cnc4ccccc43)sc2C(N)=O)cc1 [GSK1024304],0%,,,,,0%,,,,0%,9%,20%,0%,0%,3%,13%,6%
Nc1nccc(-c2c(-c3ccc(F)cc3)ncn2C2CCN(CC(F)(F)F)CC2)n1 [SB-236560],13%,,,,,0%,,,,27%,38%,49%,14%,0%,0%,0%,0%
CC(C)(C)n1cnc2c(N)ncnc21 [SKF-97359],0%,,,,,0%,,,,80%,52%,33%,64%,10%,0%,0%,0%
Cc1ccc(C(=O)NCC(N)=O)cc1-n1c(C)cc(OCc2ccc(F)cc2F)c(Br)c1=O,0%,,,,,0%,,,,0%,0%,0%,20%,0%,20%,15%,3%
NS(=O)(=O)CCc1cccc(Nc2nccc(-c3c(-c4cccc(NC(=O)c5c(F)cccc5F)c4)nn4ccccc34)n2)c1 [GSK336735],10%,,,,,0%,,,,0%,24%,0%,79%,53%,63%,6%,100%
Cc1cccc(-c2nc(Nc3ccc4ncsc4c3)c3ccccc3n2)n1 [GW867588],24%,,,,,0%,,,,16%,45%,13%,17%,30%,0%,8%,0%
Cc1cn2c(=O)cc(N3CCOCC3)nc2n1Cc1cccc(Cl)c1Cl [GSK2334006],0%,,,,,0%,,,,5%,33%,30%,15%,27%,24%,6%,0%

SMILES,%Inh (RIPK5),%Inh (ROCK1; 1 µM),%Inh (ROCK2; 1 µM),%Inh (ROS1; 1 µM),%Inh ([1]; 1 µM),%Inh [2],%Inh ([3]; 1 µM),%Inh ([4]; 1 µM),%Inh ([5]; 1 µM),%Inh [6],%Inh (ROCK1),%Inh (ROCK2),%Inh (ROS1),%Inh [1],%Inh [3],%Inh [4],%Inh [5]
O=C1Cc2cc(Nc3nc(NCc4cccc(S(=O)(=O)C(F)(F)F)c4)ncc3C(F)(F)F)ccc2N1,4%,,,,,24%,,,,0%,6%,13%,3%,11%,0%,0%,41%
N#Cc1ccc(-c2cc(-c3c[nH]nc3-c3ccccn3)ccn2)cc1 [GW693028],0%,,,,,0%,,,,0%,28%,3%,0%,5%,19%,10%,13%
O=C(Nc1n[nH]c2cc(-c3cccc(F)c3)ccc12)C1CC1 [SB-735464],23%,,,,,9%,,,,26%,18%,4%,16%,0%,0%,24%,1%
COc1ccc(CNC(=O)NC2CCN(c3ccnc(Nc4ccc(OC)cc4)n3)C2)cc1 (stereo not drawn) [GSK1379727],55%,,,,,0%,,,,0%,40%,40%,0%,0%,7%,0%,0%
CCCCCc1nc2c(N)ncnc2n1CCCCC [SKF-97255],8%,,,,,0%,,,,11%,90.1%,59%,1%,6%,14%,9%,8%
CCn1cnc2c(N)ncnc21 [GW345098],38%,,,,,25%,,,,11%,12%,22%,0%,5%,0%,0%,7%
CC(C)Oc1ccc2c(-c3ccnc(Nc4ccc(N5CCN(C)CC5)cc4)n3)cnn2n1 [GW696155],77%,,,,,99.8%,,,,90%,98.8%,99.7%,51%,0%,0%,98.9%,34%
COc1cc2ncn(-c3cc(OCc4sccc4Cl)c(C(N)=O)s3)c2cc1OC [GSK448459],0%,,,,,0%,,,,0%,26%,23%,6%,13%,5%,0%,12%
COc1ccc(Nc2ncc(C#N)c(Nc3ccccc3C(N)=O)n2)cc1N1CCN(C)CC1.Cl [GSK1558669],98.7%,,,,,97%,,,,47%,87%,91.2%,97%,100%,98%,44%,99.7%
CCc1ccnc(/C=C/c2n[nH]c3cc(Sc4ccccc4C(=O)NC)ccc23)c1,0%,,,,,0%,,,,3%,0%,0%,19%,0%,0%,0%,0%
Cc1nnc(-c2ccc3occ(-c4ccc(C(C)O)cc4)c3c2)o1 (stereo not drawn),0%,,,,,25%,,,,1%,5%,0%,0%,9%,20%,0%,9%
COc1ccc(Nc2nccc(N3CCC(NC(=O)Nc4cccc(C(C)=O)c4)C3)n2)cc1 (stereo not drawn) [GSK1379731],0%,,,,,0%,,,,0%,25%,0%,4%,2%,0%,0%,0%
Fc1ccc(-c2ncn(CCCN3CCOCC3)c2-c2cccnc2)cc1 [SB-211743],9%,,,,,0%,,,,9%,0%,6%,27%,31%,0%,5%,2%
O=C(c1ccc(-c2cc(-c3c[nH]nc3-c3ccccn3)ccn2)cc1)N1CCOCC1 [GW812171],22%,,,,,0%,,,,0%,0%,24%,0%,6%,0%,0%,14%
N#Cc1c(N2CCOCC2)sc(-c2ccn[nH]2)c1-c1ccc(Cl)cc1,15%,,,,,3%,,,,18%,11%,0%,8%,0%,0%,7%,17%
CN(C(=O)c1ccc(-c2cc(-c3c[nH]nc3-c3ccccn3)ccn2)cc1)C1CCOCC1 [GW810083],0%,,,,,0%,,,,0%,31%,20%,0%,0%,0%,0%,0%
